CHX counter: affects cycloheximide protein synthesis inhibition readout, counter-screen; cell reporter, cycloheximide protein synthesis inhibition counterscreen; max response, %; AID 2314; actives 12% (n = 300,000); in the data active means max response mostly above about 13%, no sharp cut-off; inactive means mostly below about 14%; further: read at 38.3 µM for the half of the compounds with a filed dose; 0% is about no effect
HCV inh: blocks hepatitis C virus; Huh7.5.1 HCVcc-Cre infection, luciferase reporter, 44 h; Potency, µM (series often up to 41.8 µM), for inactives: at the highest dose activity change, negative = inhibition, most hits filed as inhibitors; actives 3.4% (n = 340,000); AID 651820; further: potency means the concentration at half of the fitted maximal effect; on the % scale 0 is the no-effect control and ±100 the full control effect
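HCVcc-Cre virus at an moi near 0.5 was added right after compound to cells cultured 4 h from seeding (1,000 cells/well). Luciferase activity was determined 44 h later, 15 min after substrate addition at RT.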
HCMV antiviral: blocks human cytomegalovirus replication. HFF cells, HCMV-luciferase reporter, 72 h; active compounds read low. activity change, negative = inhibition, % at 57.5 µM. actives 4.5% (n = 410,000). AID 1259415; in the data active means activity change below about -60%; inconclusive means no clear call, values can overlap the other calls; inactive means above about -39%; further: on the % scale 0 is the no-effect control and ±100 the full control effect
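Cell-based, HFFs, 1000 cells/well, 16 h 37C; cpds in DMSO + HCMV-luc, MOI 1 PFU/cell; 72 h 37C; OneGlo luminescence after 5 min RT; norm. to buffer vs Salinomycin 10uM.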
Shiga toxin inh: blocks Shiga toxin action in Vero cells | actives 9.2% (n = 290,000) | Vero cells, Shiga toxin protein synthesis inhibition reporter | inhibition, % at 38.7 µM; in the data active means inhibition mostly above about 28%, no sharp cut-off; inactive means mostly below about 43%; further: 0% is about no effect
Pf growth 96h: P. falciparum growth inhibition at 96 hours; P. falciparum luciferase reporter growth, 96 h; Potency, µM (titrated, usually from 28.7 µM), for inactives: at the top dose activity change, negative = inhibition, actives largely listed as inhibitors; actives 6.9% (n = 320,000); AID 504834; further: potency means the concentration at half of the fitted maximal effect; on the % scale 0 is the no-effect control and ±100 the full control effect
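Infected RBCs, 2% Hct / 0.05% parasitemia final; luciferase-reporter P. falciparum; cpd 96 h, 37 C, 5% CO2; luciferase detection reagent; luminescence.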
Pf growth 48h: P. falciparum growth inhibition at 48 hours (one generation); Potency, µM (doses to about 28.7 µM), inactives show at the top dose activity change, negative = inhibition, usual class: inhibitors; actives 5.9% (n = 310,000); P. falciparum luciferase growth in erythrocytes, 48 h; further: potency means the concentration at half of the fitted maximal effect; on the % scale 0 is the no-effect control and ±100 the full control effect
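Parasite viability was followed by luminescence of a genomically integrated firefly luciferase. Cultures held 0.1% parasitemia at 2% hematocrit (final), incubated under 5% CO2 at 37 C.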
The depositor's hits bear a star; ? = inconclusive; . = no result given; + = active, no number; [ ] = dose if it differs, or a comment. A selection: hits, their analogues and other compounds. The true share with any hit is near 21%. Unless noted, the call rests on the fitted dose curve; in most records, active means well fitted inhibition curve with a large enough effect; inconclusive means small, poorly fitted or top-dose-only effect, or another doubt; inactive means no such curve, though single readings can be large or run the other way.

SMILES	CHX counter	HCV inh	HCMV antiviral	Shiga toxin inh	Pf growth 96h	Pf growth 48h
CCOC(=O)C1CCCN(CC(=O)Nc2nc(-c3ccccc3)cs2)C1 (configuration not stated)	-4.1	-20.9%	-28.8	.	0.0%	?
Cc1ccc(CN2CCc3nc(N4CCN(C)CC4)ncc3C2)s1	.	.	3.7	.	.	.
COc1cccc(C(=O)OCCN2CCCCC2)c1	24.5	16.4%	-100.3*	30.9	5.3%	7.6%
Cc1cc(C)nc(SCC(=O)OCN2C(=O)c3ccccc3C2=O)n1	-2.2	25.9%	-22.6	-27.7	-23.6%	1.85µM*
COc1ccc(/C=N/NC(=O)c2ccc(F)cc2)cc1CN1CCc2cc(OC)c(OC)cc2C1C (configuration not stated)	11.9	?	23.0	6.1	20.8%	?
CCCCNC(=O)C1(C)CCCCN1C(=O)c1cccs1 (configuration not stated)	.	.	-3.4	.	.	.
COc1ccc(-c2ccc(-c3cc(=O)oc4cc(OC)c(OC)c(OC)c34)cc2)cc1F	30.0*	3.1%	9.9	78.9*	.	.
c1ccc(SC23CC4CC(CC(C4)C2)C3)nc1	.	.	-4.5	.	.	.
COc1ccc(Oc2nc3c(c(=O)n(C)c(=O)n3C)n2Cc2cccc(OC)c2)cc1	-0.6	14.7%	27.7	-22.5	.	-0.5%
CCc1ccccc1NC(=O)c1cnc2sc(N3CCCC3)nn2c1=O	.	.	-34.7	.	.	.
Cc1cc(=O)n2c(n1)NC(Nc1cccc(C)c1C)=NC2c1ccccc1 (configuration not stated)	-1.7	11.0%	?	16.9	19.5%	-4.6%
COc1ccc2nc(C)cc(SCC(=O)N/N=C/c3ccccc3)c2c1	-2.7	-1.9%	-60.1*	-15.7	4.15µM*	-21.1%
CN1Cc2c(N3CCOCC3)nc3sc(C(=O)c4ccc(Br)cc4)c(N)c3c2CC1(C)C	-2.0	-85.7%	-94.7*	-18.5	9.28µM*	4.15µM*
O=C1c2cccc3cccc(c23)C(=O)C1(O)O	.	-25.8%	-68.9*	.	.	.
COC(=O)C1=C(C)N(CCC2=CCCCC2)C(=O)C1	21.2*	0.3%	-9.6	23.9	.	-5.4%
Nc1nnc(-c2cc3ccccc3oc2=O)s1	44.3*	1.2%	64.0	152.4*	.	2.6%
CCCCCCCCN1C(=O)[C@H](CC(=O)NCCCN2CCCC2=O)C[C@@]2(C(=O)OCC)CCCC=C12	.	.	4.6	.	.	.
COc1ccc(/C=C2\SC(=S)N(CCC(=O)NC3C=CS(=O)(=O)C3)C2=O)cc1 (configuration not stated)	-4.5	?	-79.7*	24.2	?	?
Cn1ncc(Br)c1NC(=O)CSc1ccc(Cl)cc1	0.7	25.1µM*	-34.8	32.4	27.1%	-0.1%
CCC/C(=N\NC(=O)c1cccc(C)c1)c1ccccc1	56.4*	10.2%	-22.8	59.3*	5.0%	29.3%
CCCN(C(=O)c1c(-c2ccccc2)noc1C)c1c(N)n(Cc2ccccc2)c(=O)[nH]c1=O	.	5.0%	-12.9	.	?	?
Cc1ccc(Cn2c(C)c(C(=O)NCc3cccc(C(F)(F)F)c3)sc2=O)cc1	.	.	-15.9	.	.	.
OCCC1CN(Cc2cnc(N3CCOCC3)s2)CCN1C1CCCC1 (configuration not stated)	0.4	24.0%	-31.1	-1.7	-2.9%	-10.0%
COc1ccc(N2CCN(c3ccc(N4C(=O)CC(C)C4=O)cc3[N+](=O)[O-])CC2)cc1 (configuration not stated)	-4.7	-16.9%	-89.9*	-11.1	8.9%	0.0%
CCOc1ccc(S(=O)(=O)N(CC(=O)N2CCC(C(N)=O)CC2)c2ccc(F)cc2)cc1	7.5	22.1%	55.3	-8.2	-25.6%	-8.3%
SMILES	CHX counter	HCV inh	HCMV antiviral	Shiga toxin inh	Pf growth 96h	Pf growth 48h
CCOc1ccccc1NC(C)C(=O)Nc1cc(C(F)(F)F)ccc1N1CCOCC1 (configuration not stated)	-1.2	-2.9%	-17.2	-8.3	0.294µM*	0.586µM*
C/C(Cl)=C/CSc1nn2c(=O)c3ccccc3nc2s1	40.9*	8.1%	1.3	61.8*	46.5%	.
Cc1cccc(C)c1NC(=O)NCCc1c[nH]c2ccccc12	.	.	6.3	.	.	.
C[C@H](CO)N1C[C@H](C)[C@@H](CN(C)S(=O)(=O)c2ccccc2)Oc2c(NC(=O)c3ccncc3)cccc2C1=O	.	12.7%	32.3	.	.	.
CC(C)Cn1c(N)c(C(=O)COC(=O)c2cc(-c3ccco3)nc3ccccc23)c(=O)n(C)c1=O	-2.6	19.6%	4.2	-4.8	-5.7%[5.75 µM]	9.28µM*
CSc1ccc(C(=O)N2CCc3ccc(NC(=O)c4ccccn4)cc3C2)cc1	58.4*	?	-16.4	106.6*	14.7µM*	?
CCOC(=O)CNC(=O)c1ccc(-c2nn(C)c(=O)c3ccccc23)cc1	.	.	27.1	.	.	.
Cc1cc(C)nc(N/C(=N\S(=O)(=O)Cc2ccccc2)Nc2ccc(F)c(Cl)c2)n1	1.2	-0.4%	-7.0	-14.2	9.28µM*	-8.4%
COc1ccc(-n2[nH]c3c4c(ncc3c2=O)CCCCC4)cc1	-3.4	.	.	13.8	.	.
CCOC(=O)Cc1csc(NC(=O)/C=C/c2cccc(Br)c2)n1	12.1	11.2µM*	-38.7	21.5	-24.2%	9.28µM*
CCOc1ccc(-c2cc(CCCC(=O)NCCc3ccc(SC)cc3)no2)cc1	.	.	-34.6	.	.	.
CCn1c(CNC(=O)c2ccc(OC)cc2)nnc1SCC(=O)Nc1cccc(C)c1	.	.	19.5	.	.	.
COCCCNC(=O)C1Cc2cc(S(=O)(=O)N3CCCC3)ccc2N1C(C)=O (configuration not stated)	1.2	22.5%	-7.9	8.1	-26.3%	0.5%
Clc1cccc(CSc2nnc(-c3ccccn3)n2Cc2ccco2)c1	-3.1	-25.4%	-36.5	-2.9	?	?
CC(C)Cn1c(N)c(C(=O)COC(=O)c2cc(C3CC3)nc3ccccc23)c(=O)n(C)c1=O	-3.2	?	15.1	-6.5	11.7µM*	5.22µM*
O=C(CS(=O)(=O)Cc1ccccc1)NCc1ccco1	-3.6	-13.8%	-32.9	-6.8	9.5%	10.6%
Cc1cccc(CN2C[C@]34CC[C@@H](C[C@@H]3S2(=O)=O)O4)c1	-1.8	7.08µM*	19.4	-1.5	-0.9%	16.3%
CCc1cccc(-n2nnc(-c3nc(-c4cccs4)no3)c2N)c1	.	.	15.0	.	.	.
COc1ccccc1NC(=O)Cn1cnc2sc(C)c(S(=O)(=O)N3CCCCC3)c2c1=O	-3.4	?	?	-14.5	0.522µM*	-22.1%
COc1ccccc1C(=O)N(CCC1CCCN1C)c1nc2ccccc2s1 (configuration not stated)	25.9*	9.0%	-77.2*	39.1	14.1%	145.1%

Screening data from PubChem.
